# Measurements as given in PubChem BioAssay (Tox21).
# Unmarked numbers belong to inactive results. Records with an inconclusive call do not appear. Entries that show only a call come without a potency. Activity calls are given as the source filed them. Calls follow the shape of the dose curve; as a rule, active = well fitted curve in the direction sought with a large enough effect in the repeat runs; inconclusive = weak or mixed curves; inactive = no such curve, though single readings can be large; an effect the other way counts as inactive or inconclusive.
# What was measured:
# [1] = A CellTox Green Cytotoxicity Assay to monitor cytotoxicity in HepG2 cells - 16 hour (AID 1224876); also: nearly all actives have a fitted effect of over 45% in size; also: potency is read from the fitted curve at half-maximal effect
# Summary of the method: (§1)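 Continuous culture of HepG2 cells with a membrane-impermeant DNA dye; rising fluorescence marks dead cells. Compound exposure lasted up to 40 h at 37 C, with reads every 8 h from 0 h.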
# [2] = qHTS RealTime-Glo MT Cell Viability Assay in HepG2 cells - 32 hour (AID 1224877); also: nearly all actives have a fitted effect of over 55% in size
# Summary of the method: (§2)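 Luminescence read-out: viable HepG2 cells reduce a prosubstrate to a NanoLuc substrate, giving a signal proportional to live cell number. Reads taken at 0, 8, 16, 24, 32 and 40 h of compound exposure at 37 C.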
# [3] = A CellTox Green Cytotoxicity Assay to monitor cytotoxicity in HepG2 cells - 24 hour (AID 1224878); also: nearly all actives have a fitted effect of over 45% in size; also: potency is read from the fitted curve at half-maximal effect
# Summary of the method: as §1
# [4] = A CellTox Green Cytotoxicity Assay to monitor cytotoxicity in HepG2 cells - 40 hour (AID 1224879); also: nearly all actives have a fitted effect of over 40% in size; also: potency is read from the fitted curve at half-maximal effect
# Summary of the method: as §1
# [5] = qHTS RealTime-Glo MT Cell Viability Assay in HEK293 cells - 0 hour (AID 1224880); also: top concentration of the series differs between compounds; nearly all actives have a fitted effect of over 45% in size
# Summary of the method: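 qHTS format; HEK293 cells with NanoLuc/prosubstrate reagent, 37 C/5% CO2 for 5 h pre-dosing; compounds 23 nL in DMSO; luminescence at each time point reflects viable cells.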
# [6] = A CellTox Green Cytotoxicity Assay to monitor cytotoxicity in HEK293 cells - 32 hour (AID 1224881); also: nearly all actives have a fitted effect of over 40% in size; also: potency is read from the fitted curve at half-maximal effect
# Summary of the method: (§3)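 Each value comes from one timepoint of a single continuous run in which HEK293 cells with CellTox Green were exposed to compound for up to 40 h at 37 C, dye fluorescence rising with cell death.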
# [7] = A CellTox Green Cytotoxicity Assay to monitor cytotoxicity in HepG2 cells - 0 hour (AID 1224882); also: nearly all actives have a fitted effect of over 35% in size; also: potency is read from the fitted curve at half-maximal effect
# Summary of the method: as §1
# [8] = A CellTox Green Cytotoxicity Assay to monitor cytotoxicity in HEK293 cells - 8 hour (AID 1224884); also: nearly all actives have a fitted effect of over 35% in size; also: potency is read from the fitted curve at half-maximal effect
# Summary of the method: as §3
# [9] = A CellTox Green Cytotoxicity Assay to monitor cytotoxicity in HepG2 cells - 32 hour (AID 1224883); also: nearly all actives have a fitted effect of over 50% in size
# Summary of the method: as §1
# [10] = qHTS RealTime-Glo MT Cell Viability Assay in HepG2 cells - 16 hour (AID 1224885); also: nearly all actives have a fitted effect of over 50% in size
# Summary of the method: as §2
structure (smiles),measurement,setting,value
CCC(C(=O)OCCN1CCOC(c2ccccc2)C1C)c1ccccc1 (stereo unspecified),Potency,[1],inactive
same,outcome,[2],inactive
same,Potency,[3],inactive
same,Potency,[4],inactive
same,Potency,[5],inactive
same,Potency,[6],inactive
same,Potency,[7],inactive
same,Potency,[8],inactive
COP(=O)(O)OP(=O)(O)OC,Potency,[1],inactive
same,outcome,[2],inactive
same,Potency,[3],inactive
same,Potency,[4],inactive
same,Potency,[5],inactive
same,Potency,[6],inactive
same,Potency,[7],inactive
same,Potency,[9],inactive
same,Potency,[8],inactive
same,outcome,[10],inactive
OC[C@@H](O)C(O)[C@@H](O)CO (stereo partly specified),Potency,[1],inactive
same,outcome,[2],inactive
same,Potency,[3],inactive
same,Potency,[4],inactive
same,Potency,[5],inactive
same,Potency,[6],inactive
same,Potency,[9],inactive
same,Potency,[8],inactive
same,outcome,[10],inactive
CSc1cnccn1,Potency,[1],inactive
same,outcome,[2],inactive
same,Potency,[3],inactive
same,Potency,[4],inactive
same,Potency,[5],inactive
same,Potency,[6],inactive
same,Potency,[7],inactive
same,Potency,[9],inactive
same,Potency,[8],inactive
same,outcome,[10],inactive
C=CCOC(=O)CCCCCC,Potency,[1],inactive
same,outcome,[2],inactive
same,Potency,[3],inactive
same,Potency,[4],inactive
same,Potency,[5],inactive
same,Potency,[6],inactive
same,Potency,[7],inactive
same,Potency,[8],inactive
CC(O)COC(C)(C)C (stereo unspecified),Potency,[1],inactive
same,outcome,[2],inactive
same,Potency,[3],inactive
same,Potency,[4],inactive
same,Potency,[5],inactive
same,Potency,[6],inactive
same,Potency,[7],inactive
same,Potency,[8],inactive
same,outcome,[10],inactive
CC/C(C)=N\O[Si](C)(O/N=C(\C)CC)O/N=C(\C)CC,Potency,[1],inactive
same,outcome,[2],inactive
same,Potency,[3],inactive
same,Potency,[4],inactive
same,Potency,[5],inactive
same,Potency,[6],inactive
same,Potency,[7],inactive
same,Potency,[9],inactive
same,Potency,[8],inactive
same,outcome,[10],inactive
O=C1CCC(=O)N1Cl,Potency,[1],inactive
same,outcome,[2],inactive
same,Potency,[3],inactive
same,Potency,[4],inactive
same,Potency,[5],inactive
same,Potency,[6],inactive
same,Potency,[7],inactive
same,Potency,[9],inactive
same,Potency,[8],inactive
same,outcome,[10],inactive
CC1=NN(c2ccc(S(=O)(=O)O)cc2)C(=O)C1,Potency,[1],inactive
same,outcome,[2],inactive
same,Potency,[3],inactive
same,Potency,[4],inactive
same,Potency,[5],inactive
same,Potency,[6],inactive
same,Potency,[7],inactive
same,Potency,[8],inactive
same,outcome,[10],inactive
CCC(C)C(C)=O (stereo unspecified),Potency,[1],inactive
same,outcome,[2],inactive
same,Potency,[3],inactive
same,Potency,[4],inactive
same,Potency,[5],inactive
same,Potency,[6],inactive
same,Potency,[7],inactive
same,Potency,[8],inactive
OC[C@H]1O[C@@H](O[C@@H]2[C@@H](CO)O[C@](O)(CO)[C@H]2O)[C@H](O)[C@@H](O)[C@H]1O,Potency,[1],inactive
same,outcome,[2],inactive
same,Potency,[3],inactive
same,Potency,[4],inactive
same,Potency,[5],inactive
same,Potency,[6],inactive
same,Potency,[9],inactive
same,Potency,[8],inactive
CC(C)C[C@@H]1[C@H](c2ccccc2)OC(=O)N1CCCN1CCCCCC1,Potency,[1],inactive
same,outcome,[2],inactive
same,Potency,[3],inactive
same,Potency,[4],inactive
same,Potency,[5],inactive
same,Potency,[6],inactive
same,Potency,[9],inactive
same,Potency,[8],inactive
CCCSSCCC,Potency,[1],inactive
same,outcome,[2],inactive
same,Potency,[3],inactive
same,Potency,[4],inactive
same,Potency,[5],inactive
same,Potency,[6],inactive
same,Potency,[9],inactive
same,Potency,[8],inactive
CCCCOCCOC(=O)COc1ccc(Cl)cc1Cl,Potency,[1],inactive
same,outcome,[2],inactive
same,Potency,[3],inactive
same,Potency,[4],inactive
same,Potency,[5],inactive
same,Potency,[6],inactive
same,Potency,[7],inactive
same,Potency,[9],inactive
same,Potency,[8],inactive
same,outcome,[10],inactive
CCC/C=C(\C=O)CC,Potency,[1],inactive
same,outcome,[2],inactive
same,Potency,[3],inactive
same,Potency,[4],inactive
same,Potency,[5],inactive
same,Potency,[6],inactive
same,Potency,[7],inactive
same,Potency,[8],inactive
same,outcome,[10],inactive
COc1cc(OC)nc(O[C@H](C(=O)O)C(OC)(c2ccccc2)c2ccccc2)n1,Potency,[1],inactive
same,outcome,[2],inactive
same,Potency,[3],inactive
same,Potency,[4],inactive
same,Potency,[5],inactive
same,Potency,[6],inactive
same,Potency,[7],inactive
same,Potency,[8],inactive
same,outcome,[10],inactive
COc1c2occc2c(OC)c2c(=O)cc(C)oc12,Potency,[1],inactive
same,outcome,[2],inactive
same,Potency,[3],inactive
same,Potency,[4],inactive
same,Potency,[5],inactive
same,Potency,[6],inactive
same,Potency,[7],inactive
same,Potency,[9],inactive
same,Potency,[8],inactive
same,outcome,[10],inactive
O=S(=O)(O)c1ccc2c(N=Nc3ccc(S(=O)(=O)O)c4ccccc34)c(O)c(S(=O)(=O)O)cc2c1,cytotoxicity increase,[1],-11.6% [at 6.97 µM]
same,"activity change, negative = cytotoxic",[2],-3.7% [at 6.97 µM]
same,cytotoxicity,[3],-12.7% [at 6.97 µM]
same,cytotoxicity increase,[4],-16.2% [at 6.97 µM]
same,"activity change, negative = cytotoxicity",[5],7.55% [at 6.97 µM]
same,cytotoxicity increase,[6],8.52% [at 6.97 µM]
same,cytotoxicity,[7],-11.5% [at 6.97 µM]
same,cytotoxicity increase,[9],-12.7% [at 6.97 µM]
same,cytotoxicity increase,[8],7.19% [at 6.97 µM]
same,"activity change, negative = cytotoxic",[10],0.447% [at 6.97 µM]
CC(=O)CC(=O)OC(C)(C)C,Potency,[1],inactive
same,outcome,[2],inactive
same,Potency,[3],inactive
same,Potency,[4],inactive
same,Potency,[5],inactive
same,Potency,[6],inactive
same,Potency,[7],inactive
same,Potency,[9],inactive
same,outcome,[10],inactive
N[C@@H](Cc1ccc(O)cc1)C(=O)O,cytotoxicity increase,[1],-12.3% [at 6.97 µM]
same,"activity change, negative = cytotoxic",[2],-0.0666% [at 6.97 µM]
same,cytotoxicity,[3],-12.9% [at 6.97 µM]
same,cytotoxicity increase,[4],-8.31% [at 6.97 µM]
same,"activity change, negative = cytotoxicity",[5],4.85% [at 6.97 µM]
same,cytotoxicity increase,[6],4.36% [at 6.97 µM]
same,cytotoxicity increase,[9],-9.11% [at 6.97 µM]
same,cytotoxicity increase,[8],-1.4% [at 6.97 µM]
same,"activity change, negative = cytotoxic",[10],0.618% [at 6.97 µM]
CCCCC1CCC(O)CC1 (stereo unspecified),Potency,[1],inactive
same,outcome,[2],inactive
same,Potency,[3],inactive
same,Potency,[4],inactive
same,Potency,[5],inactive
same,Potency,[6],inactive
same,Potency,[9],inactive
same,Potency,[8],inactive
same,outcome,[10],inactive
CC(=O)C1C(=O)C=C(C)OC1=O (stereo unspecified),Potency,[1],inactive
same,outcome,[2],inactive
same,Potency,[3],inactive
same,Potency,[4],inactive
same,Potency,[5],inactive
same,Potency,[6],inactive
same,Potency,[9],inactive
same,Potency,[8],inactive
same,outcome,[10],inactive
CC(C)=CCC[C@@](C)(O)[C@H]1CC=C(C)CC1,Potency,[1],inactive
same,outcome,[2],inactive
same,Potency,[3],inactive
same,Potency,[4],inactive
same,Potency,[5],inactive
same,Potency,[6],inactive
same,Potency,[7],inactive
same,Potency,[8],inactive
same,outcome,[10],inactive
CCCCCCCCCOC(=O)CCCCC(=O)OCCCCCCC,Potency,[1],24.5 µM (active)
same,outcome,[2],inactive
same,Potency,[3],24.5 µM (active)
same,Potency,[4],24.5 µM (active)
same,Potency,[5],inactive
same,Potency,[6],24.5 µM (active)
same,Potency,[7],27.5 µM (active)
same,Potency,[8],38.9 µM (active)
same,outcome,[10],inactive
CCc1occc(=O)c1O,Potency,[1],inactive
same,outcome,[2],inactive
same,Potency,[3],inactive
same,Potency,[4],inactive
same,Potency,[5],inactive
same,Potency,[6],inactive
same,Potency,[9],inactive
same,Potency,[8],inactive
same,outcome,[10],inactive
